Assay [1] can be described thus: Her2 expression decrease, cell viability multiplex – SKBR3 breast tumor cells, AlphaScreen, ATP viability, primary screen (AID 461;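 active = Her2 level under about 52% in both replicate screens, with viability over 70% of control, limit read from the data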;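 as to Her2 level: lower value means less Her2 protein in the cells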;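 as to viability: percent of carrier control wells set as 100% viability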). Conditions: SKBR3 Her2 protein level, 18-24 h, measured here: SKBR3 viability, ATP luminescence, at 10 µM.
Assay [2] concerns the target Receptor tyrosine-protein kinase erbB-2 (Homo sapiens) (UniProt P04626). Described as above. Conditions: 18-24 h, at 10 µM, stronger effect = lower value.
Assay [3] can be described thus: reduced viability of SK-BR-3 breast cancer cells – cell-based, 24 h, human, pilot screen (AID 572;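 active = viability at or below 10% of carrier control in both of two separate runs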;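 also: compound exposure lasted between 18 and 24 h rather than exactly 24 h; 100% = carrier-treated control wells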). The conditions noted are these: SK-BR-3 viability, CellTiter-Glo luminescence, at 10 µM, stronger effect = lower value.
A short description of assay [4]: HUVEC growth inhibition – cell-based, human, primary screen (AID 575;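 active = viability at or below 30% in both replicate assays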;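 also: 100% = median of untreated cell wells with 0.1% DMSO on each plate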). Conditions: HUVEC proliferation, CellTiter-Glo luminescence, 72 h; at 10 µM; stronger effect = lower value. For orientation: Cellular ATP, detected with luciferase, serves as a proxy for viable cell number.
Assay [5] can be described thus: H69AR cell proliferation blockers – human, duplicate replicates, primary screen (AID 580;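 active = viability at or under a set limit in both replicates, limit being median viability minus 3 SD, cut at about 48% in these data, passing the limit was not always enough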;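 also: 100% = mean luminescence of untreated wells and 0% = no signal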). The conditions noted are these: H69AR lung tumor cells viability, ATP luminescence, 72 h; at 10 µM; stronger effect = lower value.
The nature of assay [6]: MRP1 drug-resistance reversers in H69AR cells – cell-based, doxorubicin co-treatment, pilot screen (AID 601;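 active = viability loss from added drug above about 55%, and viability with drug at most 40%, in both replicates, limit read from the data, passing the limit was not always enough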). The conditions noted are these: CellTiter-Glo, 72 h, at 10 µM; for differential viability (reversal): stronger effect = higher value.
Assay [7] in a line: yeast transport mutant growth inhibition pilot in 384-well plates, post-Golgi transport modulator project (AID 636; in the data active = inhibition above about 31%). The conditions noted are these: absorbance 615 nm, about 18 h, stronger effect = higher value.
Assay [8] can be described thus: growth suppression of yeast trafficking mutant, preliminary HTS, modulators of trafficking downstream of Golgi apparatus project, 1536-format plate, OD 615 nm (AID 637; in the data active = inhibition above about 30%). The conditions noted are these: yeast transport mutant growth, absorbance 615 nm, 18 h; stronger effect = higher value.
Assay [9] can be described thus: S. cerevisiae growth inhibition in permissive medium (OD615), pilot counter-assay for S. cerevisiae lifespan shortening project, permissive growth control (AID 705;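 active = growth inhibition above 25% in both replicates, a cutoff set 3 SD above the mean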). Conditions: OD615, 24 h, at 10 µM, stronger effect = higher value.
Assay [10] can be described thus: S. cerevisiae growth inhibition in restrictive medium, OD615, pilot screen, restrictive growth control, yeast lifespan reduction project (AID 706;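 active = growth inhibition above a set limit, 3 SD over mean compound inhibition, in both replicates, cut at about 43% in these data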;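 also: modified DeaD lifespan yeast strain shifted to restrictive glucose medium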). Conditions: OD615, 48 h, at 10 µM, stronger effect = higher value.
The nature of assay [11]: doxorubicin toxicity protection in MRP-1 cells – H69AR cells, CellTiter-Glo, duplicate, MRP-1 activator project, pilot screen (AID 807;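 active = viability increase at or above a cutoff of the median across tested compounds plus 3 SD, cut at about 8.5% in these data, passing the limit was not always enough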;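 also: compound pretreatment 18-22 h then 72 h combined with doxorubicin; 0% = doxorubicin alone and 100% = vehicle without doxorubicin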). The conditions noted are these: H69AR viability with doxorubicin, CellTiter-Glo luminescence; at 10 µM; stronger effect = higher value.
A short description of assay [12]: viability of HCT116 without oncogenic beta-catenin – human colon tumor cells, pilot screen (AID 823;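 active = cell viability at or below a set limit in both duplicate runs, the limit being the all-compound median minus 4 SD, cut at about 23% in these data, passing the limit was not always enough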;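 also: 0% = wells killed by 20 µM Hyamine and 100% = untreated DMSO cell wells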). The conditions noted are these: HCT116 beta-catenin knockout viability, CellTiter-Glo, 60 h; at 10 µM; stronger effect = lower value.
The nature of assay [13]: viability of PTEN-null HCT116 cells – cell-based, HCT116 clonal line, CellTiter-Glo, pilot screen (AID 824).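 Also: 0% = 20 µM Hyamine control and 100% = vehicle cell control.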 Conditions: HCT116 PTEN-deleted viability, 60 h, at 10 µM, stronger effect = lower value.
A short description of assay [14]: RAM pathway blockade in budding yeast – dse1pr::URA3 reporter, 5-FOA selection, pilot screen (AID 869;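 active = inhibition over a set limit, the all-compound mean plus 3 SD, in both replicate runs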;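 also: 0% = DMSO wells with no growth and 100% = 10 µM 1-NA-PP1 with full growth; RAM network block rescues cells from 5-FOA so hits raise OD615 growth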). Conditions: S. cerevisiae dse1pr::URA3 5-FOA growth, OD615, 2 d; at 10 µM; stronger effect = higher value; strain carries analog-sensitive mutant Cbk1 kinase.
Assay [15] can be described thus: RAM signaling pathway blockade in yeast – S. cerevisiae, Pdr1DBD-CYC8 efflux-inhibited sensitized strain, primary screen (AID 1298;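 active = RAM network inhibition above 8.4% in each of two replicates, 3 SD over the compound average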;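 also: 0% = DMSO untreated cells without growth and 100% = 10 µM 1-NA-PP1 full growth; higher means more yeast growth rescued from 5-FOA killing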). Conditions: S. cerevisiae cbk1-as DSE1-URA3 strain, 5-FOA growth OD615, 2 d; at 50 µM; stronger effect = higher value.
Setting [16] is: H69AR cells + 2 uM doxorubicin, measured here: viability with 2 uM doxorubicin, stronger effect = lower value.
Where [17] appears, read: H69AR cells, compound alone cytotoxicity.

Records with an inconclusive call do not appear. Activity calls are given as the source filed them.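 The calls were made as follows, unless noted: active = viability at or below 27.92% in each of two runs, the all-compound median minus 4 SD; inconclusive = no clear call, values can overlap the other calls; inactive = the rest.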

Sequence of Receptor tyrosine-protein kinase erbB-2 (Homo sapiens) (P04626 whole entry, looked up): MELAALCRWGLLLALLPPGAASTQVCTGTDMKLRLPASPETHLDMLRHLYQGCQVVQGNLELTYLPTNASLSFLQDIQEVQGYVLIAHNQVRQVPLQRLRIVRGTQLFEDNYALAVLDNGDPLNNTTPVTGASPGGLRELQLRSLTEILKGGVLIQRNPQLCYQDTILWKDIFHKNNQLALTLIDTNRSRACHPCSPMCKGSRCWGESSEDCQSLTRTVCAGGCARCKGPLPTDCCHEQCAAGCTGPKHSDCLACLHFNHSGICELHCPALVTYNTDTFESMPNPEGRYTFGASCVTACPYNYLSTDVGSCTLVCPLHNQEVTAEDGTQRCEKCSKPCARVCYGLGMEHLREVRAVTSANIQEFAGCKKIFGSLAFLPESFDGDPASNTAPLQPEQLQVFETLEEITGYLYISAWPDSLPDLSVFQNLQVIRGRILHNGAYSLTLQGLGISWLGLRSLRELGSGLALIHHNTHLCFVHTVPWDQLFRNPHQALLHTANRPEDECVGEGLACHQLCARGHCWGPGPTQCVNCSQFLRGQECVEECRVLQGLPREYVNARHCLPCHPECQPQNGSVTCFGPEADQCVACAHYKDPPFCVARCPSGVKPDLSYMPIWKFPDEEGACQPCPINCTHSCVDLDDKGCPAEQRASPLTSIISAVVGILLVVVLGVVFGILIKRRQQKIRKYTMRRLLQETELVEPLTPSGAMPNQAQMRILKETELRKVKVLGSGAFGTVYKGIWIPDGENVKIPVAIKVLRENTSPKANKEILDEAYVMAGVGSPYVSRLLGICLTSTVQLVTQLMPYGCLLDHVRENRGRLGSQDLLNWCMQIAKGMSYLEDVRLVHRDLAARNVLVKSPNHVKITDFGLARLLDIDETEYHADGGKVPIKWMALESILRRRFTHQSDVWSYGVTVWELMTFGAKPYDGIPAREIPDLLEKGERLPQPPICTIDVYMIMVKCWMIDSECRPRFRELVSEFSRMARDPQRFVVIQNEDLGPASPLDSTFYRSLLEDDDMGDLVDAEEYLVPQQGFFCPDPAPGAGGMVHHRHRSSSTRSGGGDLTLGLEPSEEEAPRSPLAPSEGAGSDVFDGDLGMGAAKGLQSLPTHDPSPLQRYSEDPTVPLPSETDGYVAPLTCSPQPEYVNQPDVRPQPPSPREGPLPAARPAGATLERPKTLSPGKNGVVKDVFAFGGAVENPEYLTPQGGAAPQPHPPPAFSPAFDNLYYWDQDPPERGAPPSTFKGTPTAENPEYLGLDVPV

For the molecule `Cc1cccnc1-n1c(CCN2C(=O)c3ccccc3C2=O)nc2ccccc2c1=O`, the viability – broadly, a read-out of living cells in per cent, often relative to untreated cells – in assay [1] is 89.5%; in assay [3], 89.5% (inactive); in assay [4] it was 89.2% (inactive); in assay [5], 95.1% (inactive); in [6] (setting [16]) it was 91.1%; in assay [6] (setting [17]), 95.1%. Besides, the values for the viability in assay [12] and in assay [13] were 102% (inactive) and 97.4% (inactive), respectively. The Her2 level in [2] is 106% (inactive). In addition, the differential viability (reversal) in assay [6] (H69AR cells + 2 uM doxorubicin) was 4.03% (inactive). Besides, the inhibition (in general, the drop in the measured response relative to a control, in per cent) in [7] is 1.28% (inactive); in [8], -10.3% (inactive); in assay [14], 0.525% (inactive). Moreover, the figures for the growth inhibition in assay [9] and in [10] were 6.29% (inactive) and -3.29% (inactive), respectively. Further, the viability increase in assay [11] was -2.01% (inactive). Moreover, the RAM network inhibition in assay [15] was 3.68% (inactive).
For the molecule `O=C(Nc1ccc(Cl)cn1)c1cccnc1`, the viability in [1] was 104%; in [3] it was 104% (inactive); in assay [4], 81.6% (inactive); in assay [5], 70.1% (inactive); in [6] (setting [16]), 87.6%; in [6] (setting [17]), 70.1%. The viability in [12] was 63% (inactive); in [13], 62% (inactive). Also, in assay [2], the Her2 level is 112% (inactive). The differential viability (reversal) in [6] (H69AR cells + 2 uM doxorubicin) is -17.4% (inactive). For the same molecule, the results for the inhibition in assay [7], in [8] and in assay [14] were -0.52% (inactive), -6.56% (inactive) and 1.56% (inactive), respectively. Also, the growth inhibition in assay [9] was -8.23% (inactive); in [10], -14.8% (inactive). The viability increase in assay [11] was -4.65% (inactive). In [15], the RAM network inhibition was -0.47% (inactive).
As for `Cc1nc2sc(C(c3cccs3)N3CCOCC3)c(O)n2n1` (stereo not drawn), the viability was 90% in [1]; 90% (inactive) in assay [3]; 94.8% (inactive) in [4]; 88.6% (inactive) in assay [5]; 93.4% in [6] (setting [16]); 88.6% in assay [6] (setting [17]). Further, the viability was 107% (inactive) in assay [12] and 94.2% (inactive) in [13]. Besides, the Her2 level in assay [2] is 100% (inactive). For the same molecule, the differential viability (reversal) in assay [6] (H69AR cells + 2 uM doxorubicin) is -4.79% (inactive). Besides, the inhibition was -7.73% (inactive) in assay [7], -0.83% (inactive) in assay [8] and 1.54% (inactive) in assay [14]. Besides, the growth inhibition in assay [9] is -7.23% (inactive); in assay [10], -11.9% (inactive). In assay [11], the viability increase is -0.31% (inactive). Also, the RAM network inhibition in assay [15] is 1.99% (inactive).
Turning to `COc1ccc(C(c2sc3nc(C)nn3c2O)N2CCCCC2)cc1` (stereo not drawn), the viability in [1] is 90%; in assay [3] it was 90% (inactive); in [4], 111% (inactive); in [5], 81.8% (inactive); in [6] (setting [16]), 95.5%; in [6] (setting [17]) it was 81.8%. The viability in assay [12] is 100% (inactive); in [13], 95.2% (inactive). Further, in [2], the Her2 level was 94.5% (inactive). Also, the differential viability (reversal) in assay [6] (H69AR cells + 2 uM doxorubicin) is -13.7% (inactive). The results for the inhibition in assay [7], in [8] and in [14] were -2.95% (inactive), 1% (inactive) and 0.45% (inactive), respectively. Further, the growth inhibition in assay [9] was -3.33% (inactive); in [10], 8.2% (inactive). Besides, in assay [11], the viability increase was -1.47% (inactive). Further, the RAM network inhibition in [15] is 3.51% (inactive).
On to `CCn1c(SCC(=O)Nc2ccc(Cl)cc2)nnc1C1CC1`, for which the viability in [1] is 92.5%; in assay [3] it was 92.5% (inactive); in assay [4], 84.2% (inactive); in assay [5], 74.7% (inactive); in assay [6] (setting [16]), 63.7%; in assay [6] (setting [17]), 74.7%. Moreover, the viability in assay [12] is 102% (inactive); in [13] it was 97.8% (inactive). For the same molecule, in assay [2], the Her2 level is 95.5% (inactive). Further, the differential viability (reversal) in assay [6] (H69AR cells + 2 uM doxorubicin) is 11.1% (inactive). The inhibition in [7] was -2.27% (inactive); in assay [8], 1.67% (inactive); in assay [14], 0.85% (inactive). In addition, the growth inhibition is 5.96% (inactive) in [9] and 1.14% (inactive) in assay [10]. The viability increase in assay [11] was -4.1% (inactive). In addition, the RAM network inhibition in assay [15] is 3.74% (inactive).
For `COCCCNC(=O)c1ccc(CS(=O)(=O)c2ccc(OC)cc2)o1`, the viability was 104% in [1]; 104% (inactive) in [3]; 95.4% (inactive) in assay [4]; 91.6% (inactive) in assay [5]; 87.1% in assay [6] (setting [16]); 91.6% in [6] (setting [17]). Further, the viability in assay [12] was 98.6% (inactive); in assay [13] it was 91% (inactive). Moreover, in assay [2], the Her2 level was 105% (inactive). In addition, in assay [6] (H69AR cells + 2 uM doxorubicin), the differential viability (reversal) was 4.5% (inactive). In addition, the inhibition in assay [7] was -4% (inactive); in assay [8], 2.62% (inactive); in assay [14], 0.405% (inactive). The growth inhibition in assay [9] is -12% (inactive); in assay [10] it was -24.6% (inactive). Also, the viability increase in assay [11] is -1.48% (inactive). Further, in assay [15], the RAM network inhibition is 1.46% (inactive).
As to `Cc1cccc(-n2ncc3c(N(CCO)CCO)ncnc32)c1`, the viability in assay [1] is 97%; in assay [3], 97% (inactive); in assay [4], 78.7% (inactive); in assay [5] it was 90% (inactive); in [6] (setting [16]) it was 78.7%; in assay [6] (setting [17]) it was 90%. The viability was 94.9% (inactive) in [12] and 101% (inactive) in assay [13]. In addition, in [2], the Her2 level is 91.5% (inactive). Also, the differential viability (reversal) in [6] (H69AR cells + 2 uM doxorubicin) is 11.3% (inactive). Also, the values for the inhibition in assay [7], in assay [8] and in assay [14] were -5.2% (inactive), -1.97% (inactive) and 2.43% (inactive), respectively. Moreover, the growth inhibition was -0.18% (inactive) in [9] and 0.945% (inactive) in [10]. In addition, in assay [11], the viability increase is -1.41% (inactive). For the same molecule, the RAM network inhibition in assay [15] is -0.31% (inactive).
For `CC(C)CCn1c(NCCc2ccccc2)nc2c1c(=O)n(C)c(=O)n2C`, the viability is 80% in assay [1]; 80% (inactive) in assay [3]; 50.8% (inactive) in [4]; 81.8% (inactive) in assay [5]; 82.1% in [6] (setting [16]); 81.8% in assay [6] (setting [17]). Further, the values for the viability in assay [12] and in [13] were 57.1% (inactive) and 57.4% (inactive), respectively. In [2], the Her2 level is 57.5% (inactive). Also, the differential viability (reversal) in assay [6] (H69AR cells + 2 uM doxorubicin) is -0.235% (inactive). The inhibition in assay [7] was -2.93% (inactive); in assay [8], 2.17% (inactive); in assay [14], 1.94% (inactive). For the same molecule, the figures for the growth inhibition in assay [9] and in assay [10] were -0.96% (inactive) and 8.48% (inactive), respectively. The viability increase in assay [11] was -2.21% (inactive). Besides, the RAM network inhibition in assay [15] was -0.32% (inactive).
With `Cc1cc(NC(=O)CS(=O)(=O)c2cn(Cc3cccc(F)c3)c3ccccc23)no1`, the viability in [1] is 124%; in assay [3], 124% (inactive); in assay [4], 69.7% (inactive); in [5] it was 92.7% (inactive); in [6] (setting [16]), 88.7%; in assay [6] (setting [17]), 92.7%. In addition, the figures for the viability in assay [12] and in assay [13] were 65.8% (inactive) and 72.2% (inactive), respectively. Moreover, the Her2 level in assay [2] is 75.5% (inactive). For the same molecule, the differential viability (reversal) in [6] (H69AR cells + 2 uM doxorubicin) was 3.98% (inactive). Further, the inhibition in [7] is -6.62% (inactive); in [8], -4.67% (inactive); in assay [14], 1.3% (inactive). Also, the growth inhibition in assay [9] is -5.79% (inactive); in assay [10], -24.3% (inactive). In addition, in assay [11], the viability increase is -1.03% (inactive). The RAM network inhibition in assay [15] is 5.39% (inactive).

The values are drawn from PubChem BioAssay.
